# Results as given in PubChem BioAssay AID1851 (National Center for Advancing Translational Sciences (NCATS), 2009).
# Values joined by “and” are separate entries in the source; they are usually repeats but may differ in a detail not shown here. Equal entries are not always repeated. The whole screen tested about 16,000 compounds, of which about 5,700 (36%) were called active. Roughly 24% stayed inconclusive and do not appear here. This is one part of the list. Values without a mark were called inactive. Calls come from the whole dose curve; as a rule, active = well fitted curve in the direction sought with a large enough effect; inconclusive = small, poorly fitted or top-dose-only effect, or effect the other way; inactive = no such curve, though single readings can be large or run the other way. Square brackets hold non-standard residues; d marks the D form. Peptide text beside a SMILES is read from it.
# Biological target: Cytochrome P450 1A2 (Homo sapiens) (UniProt P05177)
# Assay: Cytochrome panel assay with activity outcomes
# Settings: recombinant CYP, pro-luciferin dealkylation, luminescence, p450-cyp1a2; series mostly up to 57.1 µM
# % is set by controls: 0 for no effect and ±100 for the full control effect.
# Cytochrome P450 1A2 (Homo sapiens), sequence (P05177 whole entry, looked up): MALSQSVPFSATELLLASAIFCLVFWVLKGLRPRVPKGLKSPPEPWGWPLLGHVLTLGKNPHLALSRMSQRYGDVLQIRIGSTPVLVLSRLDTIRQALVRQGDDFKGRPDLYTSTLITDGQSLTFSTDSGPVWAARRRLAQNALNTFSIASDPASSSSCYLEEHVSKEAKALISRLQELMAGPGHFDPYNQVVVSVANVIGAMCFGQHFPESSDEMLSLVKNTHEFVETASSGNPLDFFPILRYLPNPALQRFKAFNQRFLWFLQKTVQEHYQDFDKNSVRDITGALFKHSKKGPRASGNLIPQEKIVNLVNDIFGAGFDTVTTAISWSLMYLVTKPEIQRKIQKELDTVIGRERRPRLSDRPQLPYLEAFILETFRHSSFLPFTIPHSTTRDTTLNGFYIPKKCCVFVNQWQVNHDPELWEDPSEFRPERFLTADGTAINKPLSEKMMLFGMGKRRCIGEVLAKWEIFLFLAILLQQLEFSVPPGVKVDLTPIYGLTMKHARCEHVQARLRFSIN
Structure (SMILES),"activity, negative = inhibition",AC50
CCc1ccc(N(C(=O)c2ccoc2C)C(C(=O)NC2CCCC2)c2ccc(OC)cc2)cc1 (stereo not drawn),–,inactive
COCCn1c(=O)c(CCc2ccccc2)nc2cnc(N(C)C)nc21,–,1.26 µM (active)
O=C(c1ccncc1)N1CCC2(CCN(Cc3ccccc3)CC2)CC1,–,inactive
O=C(CCCN1C(=O)C2C3C=CC(C3)C2C1=O)N1CCN(c2ccccc2)CC1 (stereo not drawn),–,inactive
CC(=O)[C@H]([C@@H](c1ccccc1)N1CCOCC1)N1CCOCC1,2.19% [at 11.4 µM],–
O=[N+]([O-])c1ccc(/C=N/n2c(COc3ccccc3)n[nH]c2=S)cc1,–,2.82 µM (active)
CC(=O)OC[C@@H]1O[C@H](CCON=C(C)C)C=C[C@@H]1OC(C)=O,4.98% [at 11.4 µM],–
COc1cccc(Nc2ncc3nc(CCc4ccccc4)c(=O)n(CCC#N)c3n2)c1,–,inactive
c1ccc(-c2noc(CSc3nnnn3C3CCCCC3)n2)cc1,–,2.24 µM (active)
COc1ccccc1NS(=O)(=O)c1cccc(C(=O)OCC(=O)Nc2cc(C)on2)c1,–,14.1 µM (active)
CN(C)CC/C=C1\c2ccccc2COc2ccccc21,–,15.8 µM (active)
CCOC(=O)c1c(C)n(C)c2ccc(OC(=O)c3ccco3)cc12,–,0.355 µM (active)
O=C1C=C[C@@H](O)[C@H]2[C@@H]3C(=O)N(c4cccc(Oc5ccccc5)c4)C(=O)[C@@H]3CC[C@H]12,-5.61% [at 11.4 µM],–
O=C(O)c1cc(S(=O)(=O)N2CCCCC2)ccc1F,–,inactive
CN(C)c1ncc2nc(-c3ccc(F)cc3)c(=O)n(Cc3ccc(F)cc3)c2n1,–,inactive
COC(=O)[C@@]1(Cc2ccccc2)[C@H]2c3cc(C(=O)N4CCCC4)n(Cc4ccc(S(C)(=O)=O)cc4)c3C[C@H]2CN1C(=O)c1ccccc1,–,inactive
Cc1ccc(N(Cc2ccc([N+](=O)[O-])cc2)C(=O)c2ccco2)cc1,–,12.6 µM (active)
O=c1c(-c2ccc(F)cc2)nc2cncnc2n1C1CC1,–,0.158 µM (active)
Cc1ccc(C(=O)NCc2ccc(N3CCN(C(=O)OC(C)(C)C)CC3)cc2)cc1,–,inactive
COC(=O)N1CCC2(CC1)CCN(c1ccccc1)CC2,–,inactive
COC(=O)C/C=C\[C@@H](C)[C@@H](/C=N\OC[C@@H](O)[C@H]1O[C@H]2OC(C)(C)O[C@H]2[C@@H]1O)NS(=O)(=O)c1ccc(C)cc1,0.282% [at 11.4 µM],–
COc1cccc(-c2nnc3n2N=C(C(C)(C)C)CS3)c1,–,2.82 µM (active)
C(=N\Nc1nc(Nc2ccccc2)nc(N2CCOCC2)n1)/c1c[nH]c2ccccc12,–,10 µM (active)
CC(C)NC[C@H](O)c1cc(O)cc(O)c1,–,inactive
Cc1ccc2c(c1)N(CCC(=O)NCc1ccc3c(c1)OCO3)C(=O)CO2,–,15.8 µM (active)

Structure (SMILES),"activity, negative = inhibition",AC50
C=CCN(CC=C)CC(O)Cn1c2ccccc2c2ccccc21 (stereo not drawn),–,2 µM (active)
C=CC(=O)NC(NC(=O)C=C)c1ccc(Br)cc1,–,inactive
COc1ccc(O)c(/C=N/NC(=O)c2ccc(OCc3cccc(Br)c3)cc2)c1,–,11.2 µM (active)
O=C(O)C1CCN(c2ncccn2)CC1,–,inactive
CCN(CC)Cc1c(O)ccc2c(=O)c(Oc3ccccc3OC)coc12,–,inactive
CC(=O)C1=NOC(CNC(=O)c2c(-c3ccccc3Cl)noc2C)C1 (stereo not drawn),–,inactive
CCOC(=O)C1=C(c2ccccc2)N=c2s/c(=C\c3cccc(O)c3)c(=O)n2C1c1cccs1 (stereo not drawn),–,25.1 µM (active)
O=c1[nH]c(SCc2c(Cl)c(Cl)c(Cl)c(Cl)c2Cl)nc(=S)[nH]1,–,1 µM (active)
O=C(CSC1=NCCS1)N1CCN(c2ccc(Cl)cc2)CC1,–,14.1 µM (active)
c1ccc2nc(C3=NCCN3)cnc2c1,–,0.398 µM (active)
C#CCCCO/N=C1/[C@H]2O[C@@H]2[C@@H](O)[C@H]2[C@H]1CCn1c(=O)n(C)c(=O)n12,-0.0514% [at 11.4 µM],–
CCCC[P+](CCCC)(CCCC)Cc1ccc(NC(=O)[C@@H](Cc2ccc3ccccc3c2)NC(=NC2CCCCC2)NC2CCCCC2)cc1,–,31.6 µM (active)
O=C(c1ccco1)N1CCC2(CC1)CCN(c1ccccc1)CC2,–,inactive
Cc1ccc(-n2c(=O)c3sccc3n(CC(=O)NCc3ccco3)c2=O)cc1F,–,inactive
NC(=O)N1c2ccccc2C=Cc2ccccc21,–,inactive
CO[C@@H](C(C)C)[C@@H](C)[C@@H]1OC(=O)C[C@@H]1O,-5.03% [at 11.4 µM],–
CN(Cc1ccco1)c1cc(-c2ccc3c(c2)OCO3)ncn1,–,0.501 µM (active)
C/C(CCc1ccc2c(c1)OCO2)=N\N=C1\NC(=O)CC(C(=O)Nc2ccccc2)S1 (stereo not drawn),–,15.8 µM (active)
Cc1nn(-c2ccccc2)c(Cl)c1/C=N/NC(=O)c1ccco1,–,7.08 µM (active)
O=c1cc(N2CCN(c3ccccc3)CC2)[nH]c(=O)n1C1CCCCC1,–,inactive
COc1cccc(CNc2ccc3nc(-c4ccc(N)cc4)c(OC)n3n2)c1,–,39.8 µM (active)
O=C(Nc1nnc(C2CC2)s1)C1Cc2ccccc2CN1S(=O)(=O)c1ccccc1F (stereo not drawn),–,12.6 µM (active)
O=C(Cc1ccccc1)N/N=C/c1ccccc1OCc1ccc(Cl)cc1,–,2.24 µM (active)
C[C@@]1(C(NC(=O)Cc2ccccc2)c2ccc(-c3ccccc3)cc2)C[C@H]1C1CCCCC1 (stereo partly drawn),–,inactive
COCCNc1ncnc2ccc(-c3ccccc3C(F)(F)F)cc12,–,1.58 µM (active)

Structure (SMILES),"activity, negative = inhibition",AC50
CNC(=O)[C@@H]1O[C@@H](n2cnc3c(N)ncnc32)[C@@H](O)[C@H]1O,–,inactive
Cc1cnc2cc(Cl)ccc2c1SCC(=O)O,-2.26% [at 2.29 µM],–
Cn1cnc([N+](=O)[O-])c1[Se]c1nc(N)nc2c1ncn2[C@@H]1O[C@@H](CO)[C@H](O)[C@@H]1O,-12.8% [at 2.29 µM],–
CN(C)Cc1ccccc1-c1nc(NCc2cccs2)c2ccccc2n1,–,1 µM (active)
Cc1nc2cnc(N(C)C)nc2n(CCC#N)c1=O,–,10 µM (active)
NC(N)=NC(N)=Nc1cccc(Cl)c1,–,inactive
Clc1ccccc1-c1nccc(NCCN2CCOCC2)n1,–,2 µM (active)
COc1ccc(C=Nc2c(O)ccc3ccccc23)cc1OC,–,0.251 µM (active)
CN(C(=O)c1cnc(N2CCN(c3ncccn3)CC2)c2ccccc12)c1ccc(Cl)cc1,–,15.8 µM (active)
CCN(CC)CCNC(=O)c1ccc(NC(C)=O)cc1,–,inactive
NCCC(=O)O,–,inactive
CSCC[C@H](C=O)NC(=O)[C@H](CC(C)C)NC(=O)[C@H](CC(C)C)NC(C)=O (Ac-Leu-Leu-[dM]-aldehyde),–,inactive
CC(=O)C1=C(NC(=O)c2ccc(F)cc2)CC2C1C2(C)C (stereo not drawn),–,0.2 µM (active)
COc1ccccc1-c1ccc2ncnc(N3CCOCC3)c2c1,–,0.631 µM (active)
C=CC[C@H](N)C(=O)O,–,inactive
Cc1nc(NC(N)=S)sc1C(=O)Nc1ccccc1,–,8.91 µM (active)
c1ccc(C(c2ccccc2)N2CCC3(CCNCC3)CC2)cc1,–,inactive
CCOc1ccc(OCC)c(-c2c(=O)n(OCc3ccc(C(C)(C)C)cc3)c3ccccc3[n+]2[O-])c1,–,inactive
CCOC(=O)c1cc(NC(=O)c2ccc(OC)cc2)c(=O)oc1-c1ccccc1,–,inactive
Cc1ccc(S(=O)(=O)N=Nc2c(O)[nH]c3cc(O)c(C(=O)O)cc23)cc1,-15.8% [at 2.29 µM],–
Cc1noc(C)c1C(=O)N1CCC[C@@]2(CCN(C(=O)Nc3cccc(F)c3)C2)C1,–,inactive
c1cnc(Nc2nc(-c3ccc4ccccc4c3)cs2)nc1,–,0.224 µM (active)
CN1[C@@H]2CC[C@H]1CC(OC(c1ccccc1)c1ccccc1)C2 (stereo partly drawn),–,inactive
CCNc1ncc2nc(-c3ccccc3)c(=O)n(Cc3cccs3)c2n1,–,0.316 µM (active)
Cc1ccc(S(=O)(=O)ON=C2CCN(S(=O)(=O)c3ccccc3)CC2)cc1,–,inactive

Structure (SMILES),"activity, negative = inhibition",AC50
O=C(c1cc(-c2ccc(Cl)cc2Cl)on1)N1CCN(C(=O)c2ccco2)CC1,–,15.8 µM (active)
Nc1ncnc2c1ncn2[C@H]1O[C@@H](CO)[C@@H](O)[C@H]1N,-8.67% [at 11.4 µM],–
Nc1ccccc1C#Cc1ccccc1,–,501 nM (active) and 1.58 µM (active)
CC(=O)N[C@H](c1ccccc1)[C@@]1(C)C[C@@H]1[C@@H](C)C(=O)Nc1ccc2ccccc2c1,–,15.8 µM (active)
CC1(C)OC(=O)NC1=O,–,inactive
Cc1c(Cl)cccc1NC(=O)CCC(=O)NNC(=O)c1ccco1,–,inactive
N[C@@H](Cn1ccc(=O)n(Cc2ccccc2C(=O)O)c1=O)C(=O)O,–,inactive
COc1ccccc1C(=O)N1CCN(c2ccccn2)CC1,–,inactive
O=c1c(-c2cccs2)nc2cnc(Oc3cccc(Cl)c3)nc2n1C[C@H]1CCCO1,–,3.16 µM (active)
O=C(NNC(=S)NC(=O)c1cccnc1)c1ccccc1,–,inactive
CCc1nnc(NC(=O)CCC(=O)N2CCN(c3ccccn3)CC2)s1,–,inactive
O=C(O)c1ccc(SSc2ccc(C(=O)O)cn2)nc1,–,3.16 µM (active)
CCOC(=O)C(NC(C)=O)C(=O)O (stereo not drawn),–,inactive
N#CC(C#N)=CNCCN1CCN(C=C(C#N)C#N)CC1,-15.4% [at 2.29 µM],–
CCCCCCCCCCCCCCCCCCOC[C@@H](COP(=O)([O-])OCC[N+](C)(C)C)OC,–,inactive
CSc1ccc2nnc(-c3cccc(F)c3)n2n1,–,3.16 µM (active)
CSc1ccc(Cl)c(C(=O)NCCOc2cc(C)ccc2C(C)C)c1,–,2.24 µM (active)
COC(=O)C/C=C\[C@@H](C)[C@@H](/C=N\OC[C@@H]1O[C@H](c2ccccc2)C=C[C@@H]1Oc1ccc(OC)cc1)NS(=O)(=O)c1ccc(C)cc1,-1.03% [at 11.4 µM],–
CC(C/C=N/NC(=O)COc1cc(Cl)ccc1Cl)c1ccccc1 (stereo not drawn),–,0.562 µM (active)
O=C(Oc1ccccc1)N1CCC2(CCCN(c3ccc(-c4ccccc4)cc3)C2)CC1,–,inactive
COC(=O)COc1cccc(NC(=O)c2ccc(C)cc2)c1,–,7.94 µM (active)
COC(=O)c1ccc(C2C(Oc3ccccc3)C(=O)N2CCc2ccc(OC)c(OC)c2)cc1 (stereo not drawn),–,inactive
C=CCSc1nc(Oc2ccccc2)c2sccc2n1,–,2.51 µM (active)
